From paper PMC7819943, “Rice protein-binding microarrays: a tool to detect cis-acting elements near promoter regions in rice”
Over roughly 68,000 sequences, “fluorescence intensity (a.u.)” has its median near 9,100; the highest 2% begin near 16,000. Only a selection was taken, and the highest values are over-represented in it overall.

Each sequence was assayed against OsWRKY34 (Oryza sativa, UniProt Q0JBA9 1-250) (assay: protein-binding microarray (RPBM); PBS, 2% BSA, 51.3 ng/ul salmon testes DNA, 50 uM zinc acetate, 200 nM TF, 25 C, 1 h; high values mean tight binding). Conditions: protein: recombinant; tags: N-terminal polyhistidine and DsRed monomer fusion (pET32a); label: CyDye5-dUTP incorporated in the synthesized complementary strand; 3' TTTTT single-stranded linker to array surface; dsDNA, one strand shown.
Sequence of OsWRKY34 (Q0JBA9 entry or part of it): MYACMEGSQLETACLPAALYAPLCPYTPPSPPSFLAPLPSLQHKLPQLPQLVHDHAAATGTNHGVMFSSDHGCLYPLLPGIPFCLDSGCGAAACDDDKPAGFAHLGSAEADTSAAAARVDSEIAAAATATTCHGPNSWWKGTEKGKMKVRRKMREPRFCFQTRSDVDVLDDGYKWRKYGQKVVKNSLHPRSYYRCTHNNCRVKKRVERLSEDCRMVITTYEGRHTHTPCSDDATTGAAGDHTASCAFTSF
Outline: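 Per-feature fluorescence intensity (arbitrary units), read on an Axon 4000B scanner, is the binding signal. Transcription factors carrying an N-terminal polyhistidine tag and DsRed fusion were expressed in E. coli BL21-CodonPlus and purified on Ni–NTA. A custom Agilent array, made double-stranded by primer extension with Cy5-dUTP and blocked with 2% BSA, was incubated with 200 nM protein in PBS, 2% BSA, salmon testes DNA and 50 µM zinc acetate at 25 °C for 1 h and then washed.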

How did the binding signal turn out when “CTACGATCAGAAACAGCGGGGCGGGTTGGGAGGGAGTCCACGGAGTCACCTAGTGCAG” was run?
Its binding signal is 15800 fluorescence intensity (a.u.).

For “AGACTATCATCTTGAGCTTATTCTTCCATTTGCTCCATCTCGGAGTCACCTAGTGCAG”, which binding signal is on record?
The binding signal was 8950 fluorescence intensity (a.u.).

For “GGGTGACGGGAGCAGCGGCGCGCGGGTGGTGGGGCTTGGACGGAGTCACCTAGTGCAG”, which binding signal is on record?
Its binding signal is 10700 fluorescence intensity (a.u.).

How did the binding signal turn out when “TTACCAAACTGAAAATAAAAATGTGTGTTTTTTTTAATATCGGAGTCACCTAGTGCAG” was run?
The binding signal was 9410 fluorescence intensity (a.u.).

How did the binding signal turn out when “TTCATAGCCGCCGCATCTCCTTCTCTTCGACTTTTCTCCTCGGAGTCACCTAGTGCAG” was run?
Its binding signal is 9080 fluorescence intensity (a.u.).

With “CCTAGCCCTAATTGATCCTTGCCTCGATGTTTTCCCTCCGCGGAGTCACCTAGTGCAG” as the sequence, how does the binding signal read?
Its binding signal is 10100 fluorescence intensity (a.u.).

How did the binding signal turn out when “CTGGCGAGCAGAGCAGGGGAGGGGAGGGGAGGGGATCCTGCGGAGTCACCTAGTGCAG” was run?
Its binding signal is 15800 fluorescence intensity (a.u.).

“GCCTCTGCCCATCGCATCGATCCCCGCCGTCCCTCCACCCCGGAGTCACCTAGTGCAG” was tested. Which binding signal did it give?
The binding signal was 11000 fluorescence intensity (a.u.).

How did the binding signal turn out when “TAGTTGTCAGGTCGCTCCGCTTCATTCTGCTGTGCATTTTCGGAGTCACCTAGTGCAG” was run?
The binding signal was 10100 fluorescence intensity (a.u.).

How did the binding signal turn out when “GTGCAGCAATCATCTCGTCCACCTCACCTTACCCGAAACCCGGAGTCACCTAGTGCAG” was run?
Its binding signal is 8340 fluorescence intensity (a.u.).

How did the binding signal turn out when “TGGCATTTTTTTTTTCTTGTGAAAAACCGACGAGAGGAAGCGGAGTCACCTAGTGCAG” was run?
The binding signal was 8190 fluorescence intensity (a.u.).

With “TCGTCGTGTTCGTGTTTTTTTTCTTCCAATCTGCGCGCGTCGGAGTCACCTAGTGCAG” as the sequence, how does the binding signal read?
The binding signal was 8990 fluorescence intensity (a.u.).

For “TGGTGTCTCATAATTCTCTACATGGTATCAAATACTGGTTCGGAGTCACCTAGTGCAG”, which binding signal is on record?
The binding signal was 9610 fluorescence intensity (a.u.).

For “ATTCTCTAAATGTTTGACGCTGTTGACTTTTTAAAACATGCGGAGTCACCTAGTGCAG”, which binding signal is on record?
The binding signal was 16600 fluorescence intensity (a.u.).

With “GGACCGTTCACTAACCCCGTAACCGTGTCGCGCGCGCAACCGGAGTCACCTAGTGCAG” as the sequence, how does the binding signal read?
The binding signal was 9590 fluorescence intensity (a.u.).

For “CTCACCATTTCATTTTATTTTTCATTTTTCACCACAAATTCGGAGTCACCTAGTGCAG”, which binding signal is on record?
Its binding signal is 9050 fluorescence intensity (a.u.).

With “ATGTTTGACGCTGTTGACTTTTTTAAACATATTTGACTCTCGGAGTCACCTAGTGCAG” as the sequence, how does the binding signal read?
Its binding signal is 21500 fluorescence intensity (a.u.).

How did the binding signal turn out when “TTCCTCCATCCATTTTGTCAACTCCTCTCCGCTTTTCATCCGGAGTCACCTAGTGCAG” was run?
Its binding signal is 9640 fluorescence intensity (a.u.).

With “TCTCTTCCTTGCTGTGGTGGCGGCGGGCGGGAGGGCGGCGCGGAGTCACCTAGTGCAG” as the sequence, how does the binding signal read?
Its binding signal is 35000 fluorescence intensity (a.u.).

Which binding signal does the source give for “TGCTTGTGGTTTGTATGGAGTTTGGGTGAAGTGTCACGTACGGAGTCACCTAGTGCAG” here?
Its binding signal is 9660 fluorescence intensity (a.u.).

With “TTTTAAAACTGCTGGGATTTTGCTTTCTGTTTCTTCAATGCGGAGTCACCTAGTGCAG” as the sequence, how does the binding signal read?
The binding signal was 10900 fluorescence intensity (a.u.).

For “GCCCGTCTTCGTCCAGTTCCTGATCAGGTATGGTCCTTCTCGGAGTCACCTAGTGCAG”, which binding signal is on record?
Its binding signal is 8060 fluorescence intensity (a.u.).

With “TTGAATTGAATTATTATGCTCATCGCTTTCGCATAACCTCCGGAGTCACCTAGTGCAG” as the sequence, how does the binding signal read?
The binding signal was 8320 fluorescence intensity (a.u.).

With “ATTTGTCATTTTTTCTATGTGTATATGTTGTATTTTGAGCCGGAGTCACCTAGTGCAG” as the sequence, how does the binding signal read?
Its binding signal is 8430 fluorescence intensity (a.u.).

Which binding signal does the source give for “CTCCCTCCGTTTCTAAATATTTGATACCGTTGACTTTTTACGGAGTCACCTAGTGCAG” here?
The binding signal was 22300 fluorescence intensity (a.u.).

“TGTTTGACGCCGTTGACTTTTTTAAACATGTTTGACCATTCGGAGTCACCTAGTGCAG” was tested. Which binding signal did it give?
The binding signal was 34200 fluorescence intensity (a.u.).

With “ATCTCTTAACCTTTTTCTTATTACCAAACATGCTAACGGTCGGAGTCACCTAGTGCAG” as the sequence, how does the binding signal read?
Its binding signal is 8030 fluorescence intensity (a.u.).

For “GCTTCTACAATCGGATGGATTCACCATTGATTCTCGTTTTCGGAGTCACCTAGTGCAG”, which binding signal is on record?
Its binding signal is 8940 fluorescence intensity (a.u.).

Which binding signal does the source give for “TCCGCTGCCTTCGATTCTTGGTAAGCCCCTAATTCTCCTTCGGAGTCACCTAGTGCAG” here?
Its binding signal is 8420 fluorescence intensity (a.u.).

“ACGTTAGTTAAAAAGTCAACGGCGTCATCCATTAAAATACCGGAGTCACCTAGTGCAG” was tested. Which binding signal did it give?
The binding signal was 8900 fluorescence intensity (a.u.).

How did the binding signal turn out when “TCCCCATGCCATGCAAAATAAATATCCATATTACCGTTTCCGGAGTCACCTAGTGCAG” was run?
Its binding signal is 8320 fluorescence intensity (a.u.).

How did the binding signal turn out when “TTCTTCGGTGGTGGTGGTGGTGGGATGGAAGAGGAGGAAGCGGAGTCACCTAGTGCAG” was run?
Its binding signal is 25800 fluorescence intensity (a.u.).

For “CAGCGGGCCCAGCAAGTCAGCCTCACATCTTCTTCTTCATCGGAGTCACCTAGTGCAG”, which binding signal is on record?
The binding signal was 8340 fluorescence intensity (a.u.).

For “AAGTTTTTGGGTAGTGCTTTTGCGCGCTTTCTCTTGGCTGCGGAGTCACCTAGTGCAG”, which binding signal is on record?
Its binding signal is 8150 fluorescence intensity (a.u.).

With “AGCACCGGTGGCAGCGGCGGACCGTGGAGGGAGGGAGGGGCGGAGTCACCTAGTGCAG” as the sequence, how does the binding signal read?
The binding signal was 9770 fluorescence intensity (a.u.).

With “GAGCTTTGCGCTGGGTGGGCTTGCATTTTTGGGTCTACCGCGGAGTCACCTAGTGCAG” as the sequence, how does the binding signal read?
Its binding signal is 21500 fluorescence intensity (a.u.).

With “GTGGTGGAGGAGGAGGAGGAGGATGAGGAGGAAGCGGCTGCGGAGTCACCTAGTGCAG” as the sequence, how does the binding signal read?
Its binding signal is 8570 fluorescence intensity (a.u.).

“GGGGAGGAGGAGGAGGAGGGTAGGGATGGGGAAGAGGAGTCGGAGTCACCTAGTGCAG” was tested. Which binding signal did it give?
Its binding signal is 8020 fluorescence intensity (a.u.).

“GTGGGCAGCGGCGGCGGCCGGTGGGAGGAGGGGAAGCATGCGGAGTCACCTAGTGCAG” was tested. Which binding signal did it give?
The binding signal was 8380 fluorescence intensity (a.u.).

With “GGTGTGGGGCCCACCTGCAGCCTCACATCGGCACCAGCTGCGGAGTCACCTAGTGCAG” as the sequence, how does the binding signal read?
Its binding signal is 18600 fluorescence intensity (a.u.).

How did the binding signal turn out when “GTGGCGGCGGGTGGGGCCCATCTCATGGCTGCTGCCTCTGCGGAGTCACCTAGTGCAG” was run?
The binding signal was 10800 fluorescence intensity (a.u.).

“CGGCGGCGGTGGTGGGGAGGAGGAGGGCCAGCGGCAGCAACGGAGTCACCTAGTGCAG” was tested. Which binding signal did it give?
Its binding signal is 17500 fluorescence intensity (a.u.).

For “TAGCTGTTTGGTCTTGCTGGTGGTGGTGGGTGAGTGTTGGCGGAGTCACCTAGTGCAG”, which binding signal is on record?
Its binding signal is 11200 fluorescence intensity (a.u.).
